Assay results published in PubChem BioAssay.
Values without a mark were called inactive. The source made the active and inactive calls. Cut-off read from the data, not from the text of the source, unless noted: active = inhibition above about 36%; inactive = the rest.

Tests used:
[1] = tested on: transactivating tegument protein VP16 (Human herpesvirus 1); experiment: compounds suppressing VP16-driven luciferase signal – cell-based, luminescence, single concentration, counter-screen for SRC2 inhibitor project (AID 652007); conditions: cell-based VP16 transactivation luciferase reporter, at 8.9 µM, active compounds read high
[2] = biological target: Nuclear receptor coactivator 2 (Homo sapiens) (UniProt Q15596); experiment: inhibition of GAL4-SRC2 driven luciferase expression – cell-based, luminescence, HEK293, triplicate, confirmation (AID 652008;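 active = mean inhibition above 46.5%, the solvent-only control mean plus 3 SD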;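 note: 0% = DMSO-treated cells and 100% = Gossypol at 36 µM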); conditions: HEK293 GAL4-SRC2 luciferase reporter, at 8.9 µM, active compounds read high
Sequence of Nuclear receptor coactivator 2 (Homo sapiens) (Q15596 whole entry, looked up, the tested form may be a part): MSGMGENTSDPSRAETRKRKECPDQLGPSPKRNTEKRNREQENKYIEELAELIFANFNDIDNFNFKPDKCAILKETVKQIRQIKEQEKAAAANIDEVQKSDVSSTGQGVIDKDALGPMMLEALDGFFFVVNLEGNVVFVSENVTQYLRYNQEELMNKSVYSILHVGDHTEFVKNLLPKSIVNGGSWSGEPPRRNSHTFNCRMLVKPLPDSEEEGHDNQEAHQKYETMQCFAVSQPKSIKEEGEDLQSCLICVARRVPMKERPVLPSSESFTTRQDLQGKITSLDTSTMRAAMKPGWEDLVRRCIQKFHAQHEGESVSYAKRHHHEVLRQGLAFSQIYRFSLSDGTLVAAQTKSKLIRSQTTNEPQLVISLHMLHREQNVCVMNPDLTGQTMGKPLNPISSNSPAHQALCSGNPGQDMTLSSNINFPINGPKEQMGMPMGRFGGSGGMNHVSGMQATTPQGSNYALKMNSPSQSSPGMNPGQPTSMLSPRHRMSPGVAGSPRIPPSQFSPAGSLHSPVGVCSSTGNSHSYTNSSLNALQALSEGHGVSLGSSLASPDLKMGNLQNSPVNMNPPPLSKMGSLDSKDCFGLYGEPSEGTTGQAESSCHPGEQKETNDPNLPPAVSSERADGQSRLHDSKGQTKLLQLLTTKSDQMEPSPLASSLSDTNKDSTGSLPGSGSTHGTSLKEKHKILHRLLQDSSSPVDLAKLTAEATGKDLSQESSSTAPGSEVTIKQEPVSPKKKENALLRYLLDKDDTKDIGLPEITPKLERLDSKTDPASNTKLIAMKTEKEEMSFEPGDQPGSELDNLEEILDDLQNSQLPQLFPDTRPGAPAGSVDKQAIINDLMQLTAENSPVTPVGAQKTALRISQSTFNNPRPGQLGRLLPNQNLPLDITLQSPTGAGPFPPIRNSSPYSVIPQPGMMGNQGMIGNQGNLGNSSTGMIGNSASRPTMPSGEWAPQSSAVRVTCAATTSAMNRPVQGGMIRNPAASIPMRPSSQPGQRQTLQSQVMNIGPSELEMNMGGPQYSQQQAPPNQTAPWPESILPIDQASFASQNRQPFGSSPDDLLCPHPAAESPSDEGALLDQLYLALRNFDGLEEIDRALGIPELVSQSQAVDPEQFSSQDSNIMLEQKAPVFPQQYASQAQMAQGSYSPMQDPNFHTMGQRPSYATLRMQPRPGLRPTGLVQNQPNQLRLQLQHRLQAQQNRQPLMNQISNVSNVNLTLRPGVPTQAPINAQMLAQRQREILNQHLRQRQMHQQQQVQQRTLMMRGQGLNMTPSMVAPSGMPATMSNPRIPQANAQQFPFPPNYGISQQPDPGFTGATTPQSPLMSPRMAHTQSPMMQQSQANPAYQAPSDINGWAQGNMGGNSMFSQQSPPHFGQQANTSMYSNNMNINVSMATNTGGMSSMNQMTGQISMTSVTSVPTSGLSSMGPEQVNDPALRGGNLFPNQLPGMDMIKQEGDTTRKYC

CCCCC(=O)Nc1ccc(C)c(S(=O)(=O)N2CCCCCC2)c1
inhibition [1]: -13.7%
inhibition [2]: 18.4%

COc1cc(/C=C/C(=O)Nc2ccc(OC)c(S(=O)(=O)N3CCOCC3)c2)ccc1OC(F)F
inhibition [1]: 11%
inhibition [2]: 63.1% (active)

N#Cc1c([N+](=O)[O-])cc([N+](=O)[O-])cc1S(=O)(=O)Cc1ccccc1
inhibition [1]: 96.4% (active)
inhibition [2]: 98.5% (active)

COC(=O)c1c(NC(=O)CCCC(=O)O)sc2c1CCCCC2
inhibition [1]: 29.6%
inhibition [2]: 53.8% (active)

NC(=O)c1ccsc1NC(=O)COC(=O)c1ccc([N+](=O)[O-])o1
inhibition [1]: -4.1%
inhibition [2]: -22.5%

O=C(NCCCN1CCN(c2ccccc2)CC1)C1CCCN(c2ncnc3c2nc2n3CCCCC2)C1 (stereo unspecified)
inhibition [1]: 6.18%
inhibition [2]: -21.6%

Cc1ccc(-c2noc(CCCC(=O)NC3CCCC3)n2)cc1
inhibition [1]: 20.1%
inhibition [2]: 42.4%

CC(=O)c1cc2c(cc1NC(=O)c1ccc(-n3nc(C)cc3C)cc1)OCO2
inhibition [1]: -6.86%
inhibition [2]: -7.82%

COc1cc2[nH]c(=O)n(CCCCCC(=O)NCCCN3CCCC3=O)c(=O)c2cc1OC
inhibition [1]: 7.78%
inhibition [2]: -9.47%

CCCCN(CCCNC(=S)NCCCc1cnc[nH]1)c1ccc(Br)cn1
inhibition [1]: -7.99%
inhibition [2]: 39.1%

CS(=O)(=O)c1ccc(Cl)c(NC(=O)c2cccc(-n3cnnn3)c2)c1
inhibition [1]: -11.3%
inhibition [2]: -13.4%

Cc1oc(-c2cccc3ccccc23)nc1CN1CCN(c2ncnc3ccccc23)CC1
inhibition [1]: -22.1%
inhibition [2]: 5.63%

Cc1nc([N+](=O)[O-])c(Br)n1Cc1ccc(Cl)c(Cl)c1
inhibition [1]: 10.6%
inhibition [2]: 43.9%

CCOc1ccc2oc(C(=O)NCc3ccccc3CN3CCCC3)c(C)c2c1
inhibition [1]: -10.5%
inhibition [2]: -12.9%

CCOc1cc(/C=C2/NC(=O)N(Cc3ccccc3F)C2=O)ccc1O
inhibition [1]: 4.78%
inhibition [2]: 30.1%

O=C(CCl)Nc1ccc(-c2ccccc2)cc1
inhibition [1]: 32.4%
inhibition [2]: 65.6% (active)

N#Cc1ccccc1COc1ccc(/C=C/C(=O)O)cc1
inhibition [1]: 57.9% (active)
inhibition [2]: 76.8% (active)

COc1ccccc1NC(=O)C(C)OC(=O)c1cc2ccccc2[nH]1 (stereo unspecified)
inhibition [1]: 15.9%
inhibition [2]: 17.2%

CC(=O)n1cc(N(C(=O)CCl)c2ccccc2)c2ccccc21
inhibition [1]: 51.8% (active)
inhibition [2]: 50.5% (active)

Cc1nn(-c2ccccc2)c(N2CCCC2)c1/C=N/NC(=O)c1cccc(S(=O)(=O)Nc2ccc(Cl)cc2)c1
inhibition [1]: -8.85%
inhibition [2]: -16.7%

O=S(=O)(O)Sc1ccccc1
inhibition [1]: -0.6%
inhibition [2]: 4.75%

Cc1cc(N2CCOCC2)c2c(N)cc(C)c(C)c2n1
inhibition [1]: -7.44%
inhibition [2]: -11.2%

Cc1cc(=O)oc2cc(OC(C)C(=O)NCCc3ccc(S(N)(=O)=O)cc3)ccc12 (stereo unspecified)
inhibition [1]: -19.6%
inhibition [2]: -12.7%

Cc1cccc(NC(=O)Nc2ccc(Cl)c(Cl)c2)n1
inhibition [1]: -83.6%
inhibition [2]: -16.7%

O=C(Nc1ccc(NC(=O)c2ccco2)cc1)c1ccc2c(c1)OCCO2
inhibition [1]: -30.2%
inhibition [2]: 12.1%

C=CCOc1ccccc1CN1CCC(Cc2ccccc2)CC1
inhibition [1]: 8.57%
inhibition [2]: -13.5%

Cc1ccc(O)c(/C=N/NC(=O)Cc2ccc(Cl)cc2)c1
inhibition [1]: -11.1%
inhibition [2]: -13.9%

COC(=O)c1cnn(-c2ccc(Cl)cc2)c1/C=N/NC(N)=S
inhibition [1]: 22%
inhibition [2]: 34.7%

Cc1ccc(CC2C(=O)N(c3cc(C)ccc3C)C(=O)C2C)cc1 (stereo unspecified)
inhibition [1]: 0.03%
inhibition [2]: 9.44%

Cc1ccc([N+](=O)[O-])cc1N(CC(=O)Nc1ccc(S(=O)(=O)Nc2cccc(C(F)(F)F)c2)cc1)S(C)(=O)=O
inhibition [1]: -13.7%
inhibition [2]: -3.19%

CCCCc1ccc(S(=O)(=O)N/N=C(/C)c2ccncc2)cc1
inhibition [1]: 30.5%
inhibition [2]: 68.7% (active)

CC(C)(C)c1ccc(NC(=O)COc2ccc(-n3ccnc3)cc2)cc1
inhibition [1]: 10.3%
inhibition [2]: 61.8% (active)

COc1ccc([N+](=O)[O-])c(S(=O)(=O)c2ccc(Cl)cc2)n1
inhibition [1]: 8.89%
inhibition [2]: 52.3% (active)
